Data published in PubChem BioAssay AID651640 (Broad Institute, 2012).
Screen size: about 350,000 compounds; about 6,000 (1.7%) were called active. Not shown: some 5% with an inconclusive outcome. Cut-off read from the data, not from the text of the source: active = CPE inhibition above about 20% (passing the limit was not always enough); inconclusive = no clear call, values can overlap the other calls; tested in BHK-21 cells. What follows is part of a selection rich in actives, with near analogues and random picks from the rest.

Assay: protection of cells from dengue 2 killing – plate reader, single concentration, primary screen (AID 651640);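 note: 0% = median of neutral control wells and 100% = median of positive control wells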
Details: DENV2-infected cells, cytopathic effect rescue, at 9.99 µM, active compounds read high
In the case of `O=C1CC2(CCCCC2)Oc2ccc(OCC(=O)N3CCOCC3)cc21`, the CPE inhibition is reported as 2.58% (inactive). In the case of `C[C@@H]1CCCCO[C@H](CN(C)C(=O)NC2CCCCC2)[C@H](C)CN([C@H](C)CO)C(=O)c2cc(NC(=O)Nc3ccc(F)cc3)ccc2O1`, the CPE inhibition is reported as -5.97% (inactive). With `Cc1cccc(S(=O)(=O)N2CC[C@@H]3[C@H]2c2cc(C#Cc4ccc(F)cc4)ccc2N[C@@H]3CO)c1` the CPE inhibition was 65.6% (active). With `C[C@@H]1CN([C@@H](C)CO)C(=O)c2cc(NC(=O)Nc3ccc4c(c3)OCO4)ccc2O[C@@H]1CN(C)C(=O)Nc1ccc2c(c1)OCO2` the CPE inhibition was -0.429% (inactive). In the case of `C[C@H](CO)N1C[C@H](C)[C@@H](CN(C)C(=O)Nc2ccnc(N3CCOCC3)c2)OCc2ccccc2-c2c(n(C)c3ccccc23)C1=O`, the CPE inhibition is reported as -11.2% (inactive). In the case of `COc1ccc(NC(=O)N(C)C[C@H]2Oc3ccc(NS(=O)(=O)c4cccs4)cc3C(=O)N([C@@H](C)CO)C[C@H]2C)cc1`, the CPE inhibition is reported as -6.98% (inactive). In the case of `COc1cccc(-c2ccc3n(c2=O)C[C@@H]2[C@@H](CO)[C@H](C(=O)NC4CCC4)[C@H]3N2C)c1`, the CPE inhibition is reported as -5.73% (inactive). With `COc1ccc2c3c(n(C)c2c1)[C@@H](CO)N(C(C)=O)CC31CCN(Cc2nccs2)CC1` the CPE inhibition was -1.04% (inactive). In the case of `COc1cccc(NC(=O)CN(C)C(=O)CSC(=S)N2CCCC2)c1`, the CPE inhibition is reported as 31.4% (active). For `Cc1cccc(S(=O)(=O)N2C[C@@H](O)COC[C@H]3O[C@H](CC(=O)N4CCN(C)CC4)CC[C@@H]32)c1`, the CPE inhibition was 0.654% (inactive). With `O=C(C[C@@H]1CC[C@@H](NC(=O)CC2CC2)[C@H](CO)O1)NCc1ccc(-c2ccccc2)cc1` the CPE inhibition was 2.21% (inactive). In the case of `COC(=O)[C@]12CCCCC=C1N(Cc1cccc3ccccc13)C(=O)[C@H](CC(=O)N1CCOCC1)C2`, the CPE inhibition is reported as 99.4% (active). For `Cc1noc(C)c1NC(=O)Nc1ccc2c(c1)C(=O)N([C@H](C)CO)C[C@@H](C)[C@@H](CN(C)Cc1ccccc1)O2`, the CPE inhibition was 33.6% (active). With `Clc1ccc(-c2csc(-c3ccncc3)n2)cc1` the CPE inhibition was 2.38% (inactive). For `COCC(=O)Nc1ccc2c(c1)C(=O)N(C)C[C@@H](OC)[C@@H](C)CN(C(=O)c1ccccc1)[C@@H](C)CO2`, the CPE inhibition was 0.375% (inactive). With `Cc1ccc(S(=O)(=O)CCC(=O)OCC(=O)NCCc2ccc(S(N)(=O)=O)cc2)cc1` the CPE inhibition was 2.48% (inactive). In the case of `CO[C@@H]1CN(C)C(=O)c2cc(NC(=O)C3CC3)ccc2OC[C@@H](C)N(Cc2ccc(F)cc2)C[C@@H]1C`, the CPE inhibition is reported as 3.49% (inactive). For `CO[C@@H]1CN(C)C(=O)c2cc(NS(C)(=O)=O)ccc2OC[C@@H](C)N(C(=O)C2CCC2)C[C@@H]1C`, the CPE inhibition was 23.4% (active). In the case of `C[C@@H]1CCCCO[C@@H](CN(C)CC2CCCCC2)[C@H](C)CN([C@H](C)CO)C(=O)c2cc(NC(=O)C3CCCCC3)ccc2O1`, the CPE inhibition is reported as -14.3% (inactive). For `COc1ccc(NC(=O)Nc2ccc3c(c2)C(=O)N([C@@H](C)CO)C[C@H](C)[C@@H](CN(C)Cc2ccc4c(c2)OCO4)O3)cc1`, the CPE inhibition was 31.5% (active). In the case of `CCCN1[C@H](C(=O)NC2Cc3ccccc3C2)[C@@H](CO)[C@@H]2Cn3c(cccc3=O)[C@@H]21`, the CPE inhibition is reported as -9.85% (inactive). For `CC(C)NC(=O)N(C)C[C@H]1OCCCC[C@H](C)Oc2ccc(NC(=O)CCC(F)(F)F)cc2C(=O)N([C@H](C)CO)C[C@H]1C`, the CPE inhibition was 7.36% (inactive). With `C[C@@H]1CCCCO[C@H](CN(C)C(=O)NC2CCCCC2)[C@H](C)CN([C@@H](C)CO)C(=O)c2cc(NC(=O)C3CCCCC3)ccc2O1` the CPE inhibition was -2.82% (inactive). For `CO[C@H]1CN(C)C(=O)c2cc(NC(=O)c3ccccc3)ccc2OC[C@H](C)NC[C@H]1C`, the CPE inhibition was -12.8% (inactive). With `C[C@@H]1CN([C@H](C)CO)C(=O)c2cc(NC(=O)Nc3cccc4ccccc34)ccc2O[C@@H](C)CCCCO[C@H]1CN(C)S(=O)(=O)c1cccs1` the CPE inhibition was -15.6% (inactive). In the case of `O=C(Nc1ccc(CN2CCOCC2)cc1)c1cc(Cl)ccc1Cl`, the CPE inhibition is reported as 0.583% (inactive). In the case of `O=C(CN1CCN(c2ccccc2)CC1)Nc1ccc(F)cc1`, the CPE inhibition is reported as -6.81% (inactive). In the case of `COc1ccc(C#Cc2ccc([C@@H]3[C@@H](CO)N4CCCCN(C(=O)c5ccncc5)C[C@@H]34)cc2)cc1`, the CPE inhibition is reported as 50.9% (active). For `CC(=O)N1[C@H](CO)[C@@H](c2ccccc2)[C@@H]1CN(CC(C)C)C(=O)c1ccccn1`, the CPE inhibition was -9.41% (inactive). In the case of `COCc1cn(CC[C@@H]2CC[C@@H](NC(=O)Cc3cccnc3)[C@@H](CO)O2)nn1`, the CPE inhibition is reported as -4.68% (inactive). In the case of `O=C(Nc1ccccc1F)N1CCCCN2[C@H](CO)[C@@H](c3ccc(-c4cccnc4)cc3)[C@H]2C1`, the CPE inhibition is reported as 5.39% (inactive). For `Cc1noc(C)c1NC(=O)N(C)C[C@@H]1OCCCC[C@H](C)Oc2ccc(NC(=O)NC3CCCCC3)cc2C(=O)N([C@H](C)CO)C[C@@H]1C`, the CPE inhibition was -0.006% (inactive). In the case of `C[C@H](CO)N1C[C@H](C)[C@@H](CN(C)S(=O)(=O)c2ccccc2)OCCCC[C@H](C)Oc2ccc(NC(=O)NC3CCCCC3)cc2C1=O`, the CPE inhibition is reported as -3.62% (inactive). With `C[C@H](CO)N1C[C@H](C)[C@H](CN(C)S(C)(=O)=O)Oc2ncc(C3=CCCC3)cc2C1=O` the CPE inhibition was 32.1% (active). With `COCC(=O)N(C)C[C@@H]1Oc2ncc(C#C[C@H](C)O)cc2C(=O)N([C@@H](C)CO)C[C@@H]1C` the CPE inhibition was -2.59% (inactive). For `CN(C)CC#Cc1ccc([C@H]2[C@@H](CO)N(C(=O)C3CCC3)[C@H]2C#N)cc1`, the CPE inhibition was 87.1% (active). For `C[C@H]1CN([C@@H](C)CO)C(=O)c2cc(N(C)C)ccc2O[C@@H]1CN(C)Cc1ccccc1`, the CPE inhibition was 1.9% (inactive). In the case of `Cc1nc(SCc2ccc(F)cc2)c([N+](=O)[O-])[nH]1`, the CPE inhibition is reported as 70.9% (active). For `COc1ccc(NC(=O)N(C)C[C@@H]2Oc3ccc(NS(=O)(=O)c4ccc(OC)cc4)cc3CC(=O)N([C@H](C)CO)C[C@H]2C)cc1`, the CPE inhibition was 11.3% (inactive). In the case of `CN1c2ccc(Br)cc2[C@@H]2[C@@H](CCN2C(=O)C2CCCCC2)[C@H]1CO`, the CPE inhibition is reported as 8.19% (inactive). With `CC(C)C1C(=O)N(Cc2cn(CCC3OCCO3)nn2)CCS(=O)(=O)N1Cc1ccc(-c2ccccc2C(F)(F)F)cc1` (stereo not drawn) the CPE inhibition was -6.47% (inactive). For `Cc1cccc(-c2ccc([C@@H]3[C@H](CO)N4CCCCN(Cc5ccncc5)C[C@@H]34)cc2)c1`, the CPE inhibition was -6.55% (inactive). For `Cc1noc(C)c1NC(=O)Nc1ccc2c(c1)CC(=O)N([C@@H](C)CO)C[C@@H](C)[C@H](CN(C)C(=O)NC1CCCCC1)O2`, the CPE inhibition was 1.27% (inactive). In the case of `CC(=O)N1CC2(C1)[C@@H](c1ccccc1)[C@@H](CO)N2C(=O)c1cnccn1`, the CPE inhibition is reported as -5.39% (inactive). With `COCC(=O)N[C@@H]1C[C@@H]2O[C@@H](CO)CC[C@@H]2O[C@@H]1CCc1ccc(-c2ccccc2)cc1` the CPE inhibition was 14.8% (inactive). With `COC(=O)CCCCCCC(=O)Nc1ccc(C2OC(CSc3nc(-c4ccccc4)c(-c4ccccc4)o3)CC(c3ccc([N+](=O)[O-])cc3)O2)cc1` (stereo not drawn) the CPE inhibition was -6.28% (inactive). In the case of `O=C(Cc1ccccn1)N1CC(=O)N2[C@H](C1)[C@@H](c1ccc(-c3ccccc3)cc1)[C@@H]2CO`, the CPE inhibition is reported as 4.12% (inactive). With `C/C=C/c1ccc([C@@H]2[C@@H](CO)N(C(=O)c3ccccc3)C23CN(C(C)=O)C3)cc1` the CPE inhibition was 70.8% (active). In the case of `C[C@@H](NC(=O)C[C@@H]1CC[C@@H](NC(=O)C2CCOCC2)[C@@H](CO)O1)c1ccccc1`, the CPE inhibition is reported as 11.3% (inactive). In the case of `O=C(c1ccccc1)N1C[C@H]2[C@@H](c3ccccc31)[C@H](CO)N2Cc1ccccc1F`, the CPE inhibition is reported as -4.2% (inactive). With `COc1ccc(S(=O)(=O)N(C)C[C@@H]2OCCCC[C@@H](C)Oc3ccc(NC(=O)CCCN(C)C)cc3C(=O)N([C@@H](C)CO)C[C@@H]2C)cc1` the CPE inhibition was 0.066% (inactive). With `CCCNC(=O)C[C@@H]1CC[C@H]2[C@H](COc3ccc(NC(=O)c4ccc(Cl)cc4)cc3C(=O)N2C)O1` the CPE inhibition was -2.04% (inactive). For `CCN(CC(=O)Nc1ccc(C)c(S(=O)(=O)N(C)C)c1)Cc1ccccc1`, the CPE inhibition was 7.9% (inactive). In the case of `C[C@H](NC(=O)C[C@@H]1C[C@@H]2c3cc(NS(=O)(=O)c4ccc(F)cc4)ccc3O[C@@H]2[C@@H](CO)O1)c1ccccc1`, the CPE inhibition is reported as 2.95% (inactive). For `C[C@H]1CN([C@@H](C)CO)S(=O)(=O)c2ccc(-c3ccncc3)cc2O[C@H]1CN(C)S(C)(=O)=O`, the CPE inhibition was 8.89% (inactive). In the case of `O=C(C[C@@H]1CC[C@@H]2[C@H](COC[C@H](O)CN2C(=O)c2cccnc2)O1)NC1Cc2ccccc2C1`, the CPE inhibition is reported as -4.15% (inactive). For `CC(C)NC(=O)N(C)C[C@H]1Oc2ncc(-c3cccc(C#N)c3)cc2C(=O)N([C@@H](C)CO)C[C@H]1C`, the CPE inhibition was 1.79% (inactive). With `COCC#Cc1cnc2c(c1)C(=O)N([C@@H](C)CO)C[C@@H](C)[C@H](CN(C)C(=O)C1CCOCC1)O2` the CPE inhibition was 4.93% (inactive). In the case of `C[C@@H]1CN([C@@H](C)CO)C(=O)c2cc(-c3cncnc3)cnc2O[C@@H]1CN(C)Cc1ccncc1`, the CPE inhibition is reported as 15% (inactive). For `CCCNC(=O)[C@H]1[C@H](CO)[C@H]2Cn3c(cccc3=O)[C@H]2N1Cc1ccccc1Cl`, the CPE inhibition was 140% (active). With `CCOC(=O)c1c(NC(=O)CSc2cn(CC)c3ccccc23)sc2c1CCC2` the CPE inhibition was 5.51% (inactive). In the case of `C[C@H]1COC(=O)[C@H](CC(=O)OC(C)(C)C)C/C=C\C[C@@H](CC(=O)N[C@H](CO)Cc2ccccc2)C(=O)N1`, the CPE inhibition is reported as 15.2% (inactive). With `O=C(CSc1nc2ccccc2c(=O)n1-c1ccc(F)cc1)NC1CC1` the CPE inhibition was -10.2% (inactive).
